# Screening data (PubChem)
# Shown are actives, neighbours in structure and some others; about 18% of the full set was active somewhere.
# TDP1 cell noCPT = qHTS for Inhibitors of human tyrosyl-DNA phosphodiesterase 1 (TDP1): qHTS in cells in absence of CPT; DT40 Tdp1-/- hTDP1 cells, no CPT, ATP luminescence, 48 h; Potency, µM (doses to about 46.2 µM), for inactives: top-dose activity change, negative = growth inhibition, usual class: inhibitors; 15% of 420,000 active; also: potency is read from the fitted curve at half-maximal effect; nearly all actives have a fitted effect of over 55% in size
#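 Readout: luminescence from CellTiter-Glo after 30 min in the dark at RT. Cells: DT40 Tdp1-/- with stable hTDP1, 400/well. Exposure: compounds alone, ≥48 hr, 37 °C.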
# LDHA inh = blocks human lactate dehydrogenase A | P00338 | purified LDHA, NADH/diaphorase-resazurin fluorescence; stronger effect = lower value | activity change, % (values are at about 110 or 230 µM) | 0.15% of 480,000 active | AID 1347041; in the data active = activity change below about -30%; inconclusive = mostly about -25% to -30%;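 also: plate controls were DMSO wells for no effect and wells without enzyme for full effect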
#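 Resorufin fluorescence (ex540/em590), read at 0 and 20 min after diaphorase/resazurin addition, reports the NADH left after a 5 min room-temperature reaction of 2 nM human LDH5 with 0.06 mM NADH and 0.2 mM pyruvate.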
# TDP1 cell CPT = DT40-hTDP1 cell growth loss with CPT | 12% of 420,000 active | chicken DT40 Tdp1-/-;hTDP1 cells + 20 nM CPT, ATP luminescence, 48 h | Potency, µM (highest dose often 46.2 µM), without a hit: at the highest dose activity change, negative = growth inhibition, actives largely listed as inhibitors; also: potency is read from the fitted curve at half-maximal effect; nearly all actives have a fitted effect of over 55% in size
#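 Chicken DT40 Tdp1-/- cells stably complemented with human TDP1 were seeded at 400 cells/well in medium containing 20 nM camptothecin, exposed to pin-transferred compounds, and grown at 37 °C for at least 48 hr. Viability was read as ATP luminescence.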
# IL-1B inflam inh = inflammasome signaling inhibition, IL-1 beta readout; 4.7% of 360,000 active; THP-1 LPS/ATP IL-1B secretion, AlphaLISA, 16 h; stronger effect = lower value; activity change, % at 57.5 µM; in the data active = activity change below about -50%; inconclusive = mostly about -30% to -49%
#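 THP-1 cells pretreated 1 hr with compounds (up to 57.5 uM final), then stimulated with LPS (250 ng/mL final) plus ATP (1.25 mM final); secreted IL-1B measured by AlphaLISA after 16 hr, decreased signal indicating inhibition.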
# VP16 counter = counter-screen for ROR gamma inhibitors: Gal4-VP16 reporter; Drosophila S2 Gal4-VP16 UAS-luciferase, luminescence, 20 h; Potency, µM (highest dose often 53.6 µM), inactives show top-dose activity, negative = inhibition, actives largely listed as inhibitors; 3.5% of 310,000 active;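 also: Gal4-VP16 expression switched on by copper sulfate through the metallothionein promoter; potency is read from the fitted curve at half-maximal effect; nearly all actives have a fitted effect of over 50% in size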
# RORgamma inh = ROR gamma (mouse) transcription inhibition. P51450. Drosophila S2 Gal4-RORgamma UAS-luciferase reporter, 20 h. Potency, µM (doses to about 53.6 µM), for the others: at the top dose activity change, negative = inhibition, actives largely listed as inhibitors. 5.4% of 310,000 active; also: potency is read from the fitted curve at half-maximal effect; nearly all actives have a fitted effect of over 60% in size
# Target sequence (P51450 whole entry, looked up, the tested form may be a part): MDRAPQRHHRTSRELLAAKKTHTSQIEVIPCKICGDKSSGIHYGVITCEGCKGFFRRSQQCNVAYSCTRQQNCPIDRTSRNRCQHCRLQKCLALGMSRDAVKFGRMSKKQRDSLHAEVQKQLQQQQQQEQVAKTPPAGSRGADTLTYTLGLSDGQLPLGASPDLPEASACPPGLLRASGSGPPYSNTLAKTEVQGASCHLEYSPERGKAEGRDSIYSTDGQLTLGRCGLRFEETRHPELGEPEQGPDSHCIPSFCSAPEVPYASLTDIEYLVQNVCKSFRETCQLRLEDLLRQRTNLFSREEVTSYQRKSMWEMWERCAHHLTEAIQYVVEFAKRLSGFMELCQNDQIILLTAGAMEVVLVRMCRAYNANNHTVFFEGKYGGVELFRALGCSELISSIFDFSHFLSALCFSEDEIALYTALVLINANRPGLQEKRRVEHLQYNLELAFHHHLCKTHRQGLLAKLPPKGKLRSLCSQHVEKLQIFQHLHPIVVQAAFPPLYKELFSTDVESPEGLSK
#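 Stable Schneider cell line, Gal4 DNA-binding domain fused to ROR gamma, UAS-luciferase. Cmpd 1 hr RT → CuSO4 700 uM final → 20 hr RT → luciferase reagent 10 min → luminescence.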
# * hit, by the source's call; ? = inconclusive; . = not tested or not shown; [ ] = remark or other dose. Unless noted, calls follow the shape of the dose curve; as a rule, active = well fitted curve in the direction sought with a large enough effect; inconclusive = small, poorly fitted or top-dose-only effect, or another doubt; inactive = no such curve, though single readings can be large; an effect the other way counts as inactive or inconclusive. Unless noted, % is scaled to controls: 0 for no effect and ±100 for the full control effect.
SMILES,TDP1 cell noCPT,LDHA inh,TDP1 cell CPT,IL-1B inflam inh,VP16 counter,RORgamma inh
Cc1cc(SCC(=O)NN2C(=O)NC3(CCC(C)CC3)C2=O)nc2c(C)cccc12 (stereo unspecified),.,10,.,.,.,.
Cc1nn(Cc2c(Cl)cccc2Cl)c(C)c1NC(=O)c1cnn2c(C(F)F)cc(-c3ccccc3)nc12,?,-6,21µM*,13,-1%,-36%
CN(C)CCNc1nc2sc3c(c2c(=O)n1CCc1ccccc1)CCCCC3,10µM*,-10,21µM*,-75*,-5%,-2%
O=C(CCSc1ccc(Cl)c(Cl)c1)NC12CC3CC(CC(C3)C1)C2,?,-4,16µM*,-4,2%,?
S=c1[nH]nc(COc2ccccc2)n1/N=C/c1ccc(Br)s1,-28%,-7,-21%,0,?,2.5µM*
N#Cc1c(SCc2ccccc2)cc(SCc2ccccc2)cc1SCc1ccccc1,.,-4,.,.,.,.
Cc1ccc(/C=[N+](\[O-])c2ccc(N(C)C)cc2)c2nsnc12,16µM*,40,7.3µM*,-99*,?,5µM*
COc1ccc(-c2c(NC(=O)c3ccccc3)oc3ccccc3c2=O)cc1,.,3,.,.,.,.
CC(=O)c1ccc(C(=O)Nc2nc3ccc(S(=O)(=O)N(C)C)cc3s2)cc1,.,-14,.,.,.,.
O=C(NCCn1cc(SCc2cccc(F)c2)c2ccccc21)c1cccc(C(F)(F)F)c1,16µM*,8,?,.,.,.
COc1cc(C2C3=C(COC3=O)Oc3cc4c(cc32)OCO4)cc(OC)c1OC(C)=O (stereo unspecified),0.65µM*,4,0.65µM*,19,.,.
COc1ccc(C2C=CC(=O)CC2)c(OC)c1 (stereo unspecified),?,4,?,-76*,.,.
CC(C)N1CCc2c(sc(NC(=O)C3CCCCC3)c2C(N)=O)C1,?,0,?,-55*,-27%,-38%
CCc1c(C(=O)NC(C)c2ccc(OC)c(OC)c2)csc1C (stereo unspecified),.,6,.,.,.,.
CCCN(C(=O)c1ccc2c(=O)n3c(nc2c1)CCCC3)c1ccc(C(C)C)cc1,.,1,.,.,.,.
CCCSc1ncc(Cl)c(C(=O)Nc2ccc(S(=O)(=O)N(C)c3ccccc3)cc2)n1,21µM*,-2,?,.,.,.
CCn1nc(C(=O)Nc2ccc(OC)c(OC(F)F)c2)c2ccccc2c1=O,.,0,.,.,.,.
O=c1oc2ccccc2c(Nc2ccccc2O)c1[N+](=O)[O-],-16%,5,-13%,-18,7%,27%
CC(C)(C)c1ccc(OCCC(=O)Nc2ccc(N3CCOCC3)cc2)cc1,.,-11,.,.,.,.
CCC1CN(C(=O)N2CCC(C(=O)NCCc3ccc(OC)cc3OC)CC2)c2cc(C)ccc2O1 (stereo unspecified),16µM*,-4,21µM*,.,.,.
CCOc1ccc(C2CC(=O)c3c([nH]c(C(=O)OC)c3C)C2)cc1OC (stereo unspecified),-27%,-5,-1%,16,-12%,29%
Cc1cc(C)c(C)c(S(=O)(=O)N2CCC(C(=O)Nc3ccncc3)CC2)c1C,8.2µM*,-9,?,-8,?,-17%
COc1ccc2c(c1)C(=O)Cc1ccccc1O2,21µM*,3,-9%,-11,.,.
O=C1N/C(=C\c2ccco2)C(=O)N1Cc1ccccc1,.,1,.,.,.,.
O=C(Nc1ccc(N2CCOCC2)c(Cl)c1)c1c(F)c(F)c(F)c(F)c1F,16µM*,1,23µM*,-12,?,-38%
SMILES,TDP1 cell noCPT,LDHA inh,TDP1 cell CPT,IL-1B inflam inh,VP16 counter,RORgamma inh
COc1cc(CNc2ccc(N3CCOCC3)c(C(=O)O)c2)cc(Br)c1OCC(N)=O,.,-12,.,.,.,.
CCN(CC)S(=O)(=O)c1cc(NC(=O)CCCOc2ccc(C(C)=O)cc2)ccc1C,18µM*,-1,?,-2,-22%,25%
Cc1ccc(S(=O)(=O)N2CCN(c3nc(-c4cccs4)nc4ncccc34)CC2)cc1,?,0,?,.,.,.
CN(CC(=O)Nc1ccccc1)C(=O)c1cc2c(s1)CCCCC2,.,8,.,.,.,.
COc1cc(OC)cc(C(=O)Nc2ccc(S(=O)(=O)N3CCCCC3c3cccnc3)cc2)c1 (stereo unspecified),26µM*,-2,?,.,.,.
COc1ccccc1/C=N/NC(=O)C(C)Cn1cnc2ccccc21 (stereo unspecified),17%,-14,12%,32,6%,11µM*
CC(/C=N/n1c(-c2cccnc2)n[nH]c1=S)=C\c1ccco1,-29%,24,7%,9,-8%,-38%
CC(=O)c1cccc(NC(=O)c2ccc3c(c2)c(C)c(C)n3Cc2ccc(Cl)cc2)c1,9.2µM*,5,15µM*,.,.,.
CCOC(=O)c1ccc(CSc2nncn2N)o1,-3%,-2,-12%,5,3%,0%
CC(C)c1ccc(C(=O)O)s1,.,1,.,.,.,.
Cc1ccc(S(=O)(=O)Nc2ccc(N(C)C)cc2)cc1,?,14,-24%,-21,-11%[10 µM],19%
CCc1ccc(-n2c(N3CCN(c4ccc(F)cc4)CC3)nc3ccccc3c2=O)cc1,12µM*,-2,23µM*,.,.,.
COc1ccc(CCNCc2ccc(OCc3ccccc3)cc2)cc1,?,-2,?,-99*,-23%,-20%
COc1ccc(C(=O)/C(C#N)=N/Nc2ccccc2[N+](=O)[O-])cc1,1.8µM*,1,2.3µM*,-22,?,?
COc1ccc(/C=N/NC(=O)c2ccncc2)cc1COc1ccc(NC(C)=O)cc1,8.2µM*,0,5.8µM*,-9,22%,8%
COc1ccc(C)cc1Nc1n[n+](-c2ccccc2)c(-c2ccc(NC(C)=O)cc2)s1,-27%,3,?,-12,-5%,-4%
C=CC(=O)Nc1ccc(Nc2nc(NC3CCC(N(C)C)CC3)nc3c2ncn3C(C)C)cc1 (stereo unspecified),0.41µM*,-1,0.33µM*,-109*,.,.
CCN(C(=O)CCNC(=O)c1ccccc1C)C12CC3CC(CC(C3)C1)C2,.,12,.,.,.,.
COc1ccc(Cc2nnc(Nc3ccc(OC)cc3)[nH]c2=O)cc1,.,2,.,.,.,.
COc1cc(/C=C/c2cc[n+](C)cc2)ccc1OCC(=O)Nc1ccc(Cl)c(Cl)c1,?,6,?,-89*,-11%,-30%
